Assay outcomes from PubChem BioAssay.
In the library only some 12% were active in any assay of this set; here they are far more common.
G9a block: G9a (human) methyltransferase inhibition; G9a H3K9 monomethylation, AlphaScreen, 2 h; Potency, µM (doses to about 102 µM), for the others: at the top dose activity, negative = inhibition, most hits filed as inhibitors; actives 8.8% (n = 350,000); AID 504332; also: % is scaled to controls: 0 for no effect and ±100 for the full control effect; nearly all actives have a fitted effect of over 75% in size
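Compounds were preincubated with 20 nM G9a for 15 min, after which biotinylated H3K9 peptide (500 nM) and SAM (20 uM) started a 2 h room-temperature reaction. Monomethylated product was quantified by antibody-based AlphaScreen chemiluminescence.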
Sfp PPTase inh: Sfp phosphopantetheinyl transferase inhibition | Biochemical Sfp PPTase activity, qHTS | Potency, µM, inactives show largest response in the series, negative = inhibition, actives largely listed as inhibitors | actives 3.5% (n = 310,000);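 also: the enzyme is Sfp with the accession as filed and its product quenches rhodamine fluorescence; 0% = enzyme reaction without inhibitor and -100% = no enzyme wells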
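Step 1, compound plus 15 nM Sfp-PPTase, 15 min, room temperature. Step 2, add rhodamine-CoA (5 uM) and BHQ-2-YbbR (12.5 uM). Step 3, read 525/598 nm fluorescence at 0 and 30 min.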
HP1b binding inh: inhibitors of HP1-beta chromodomain binding to methylated histone tails. P83916. AlphaScreen HP1-beta / biotin-H3K9me3 peptide binding. Potency, µM (top dose mostly 114 µM), for inactives: top-dose activity change, negative = inhibition, usual class: inhibitors. actives 0.56% (n = 390,000); also: nearly all actives have a fitted effect of over 70% in size
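Compound inhibition of the preformed complex between 50 nM HP1-beta and 50 nM biotinylated H3K9me3 peptide was read by AlphaScreen. Buffer was PBS pH 7.4 with 0.01% Tween-20. Incubations ran 30 min at room temperature, with 10 ug/mL donor/acceptor beads.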
JMJD2A Tudor: JMJD2A Tudor domain (human) inhibition; Potency, µM (doses to about 114 µM), for the others: top-dose activity change, negative = inhibition, most hits filed as inhibitors; AID 504339; actives 4.4% (n = 390,000); AlphaScreen JMJD2A-Tudor / H3K4me3 peptide binding; also: % is scaled to controls: 0 for no effect and ±100 for the full control effect; nearly all actives have a fitted effect of over 50% in size
L3MBTL1 inh: inhibitors of human L3MBTL1 | Q9Y468 | AlphaScreen L3MBTL1–H3K9me1 peptide binding | Potency, µM (top dose mostly 57.1 µM), inactives show at the highest dose activity, negative = inhibition, usual class: inhibitors | actives 0.66% (n = 230,000); also: % is scaled to controls: 0 for no effect and ±100 for the full control effect; nearly all actives have a fitted effect of over 60% in size
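Read-out is AlphaScreen signal from streptavidin donor and nickel chelate acceptor beads (10 ug/mL final each) bridging L3MBTL1 (50 nM) and biotinylated K9-monomethylated H3(1-15) peptide (75 nM), after 30 min compound exposure at room temperature.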
BAZ2B inh: BAZ2B (human) inhibition; Potency, µM (highest dose often 114 µM), inactives show at the highest dose activity change, negative = inhibition, most hits filed as inhibitors; Q9UIF8; AlphaScreen BAZ2B-H3K14Ac peptide displacement; AID 504333; actives 4.4% (n = 360,000); also: % is scaled to controls: 0 for no effect and ±100 for the full control effect; nearly all actives have a fitted effect of over 60% in size
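Multi-concentration screen (max 110 uM) measuring displacement of acetylated histone H3 peptide from BAZ2B by AlphaScreen, using 50 nM protein, 50 nM peptide and 10 ug/mL streptavidin donor plus Ni-chelate acceptor beads.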
The depositor's hits bear a star; ? = inconclusive; . = not tested or not shown; [ ] = another dose, or the depositor's remark. Calls follow the shape of the dose curve; as a rule, active = well fitted curve in the direction sought with a large enough effect; inconclusive = small, poorly fitted or top-dose-only effect, or another doubt; inactive = no such curve, though single readings can be large; an effect the other way counts as inactive or inconclusive. Potency is read from the fitted curve at half-maximal effect.

SMILES	G9a block	Sfp PPTase inh	HP1b binding inh	JMJD2A Tudor	L3MBTL1 inh	BAZ2B inh
C=CCNCC(O)COc1ccc(C(C)=O)cc1OC (stereo not given)	.	?	71µM*	2µM*	13%	50µM*
CCCCCCCn1c(=N)n(CC(O)c2ccco2)c2ccccc21 (stereo not given)	79µM*	1%	14%	-31%	-7%	-34%
CCOC(=O)c1c(CSc2ccccc2)n(C)c2cc(Br)c(O)c(CN(C)C)c12	40µM*	-18%	?	?	-20%	?
CCN1CCc2c(sc(NC(=O)c3ccc(C(=O)c4ccccc4)cc3)c2C(N)=O)C1	71µM*	-21%	8%	?	.	40µM*
Cc1ccc(C(=O)OCC(=O)NCCNC(=O)COC(=O)c2ccc(C)o2)o1	56µM*	.	18%	-4%	2%	-8%
CC1(C)CC(=O)C(C(C2=C(O)CC(C)(C)CC2=O)c2cccnc2)C(=O)C1 (stereo not given)	50µM*	5%	61%	-17%	0%	28%
CCOC(=O)C1(Cc2cccc(OC)c2)CCN(Cc2cccc(OC)c2OC)CC1	0%	10%	25%	-6%[11.4 µM]	-7%	-20%
CCOC(=O)c1c(NC(=O)C(C)Sc2cn(CCNC(=O)c3c(F)cccc3F)c3ccccc23)sc2c1CCC2 (stereo not given)	-2%[59 µM]	.	42%	-22%	.	-26%
COC(=O)c1ccc(NC(=O)CC2C(=O)N(c3ccc(C)cc3)C(=O)N2Cc2ccc(OC)cc2)cc1 (stereo not given)	-6%[59 µM]	.	-7%	-19%	.	-10%
Cn1c(-n2cccc2)c(-c2c(-c3ccccc3)[nH]c3c2c(=O)n(C)c(=O)n3C)c(=O)n(C)c1=O	-29%[59 µM]	.	40%	-12%	.	-11%
COc1ccc(NCc2nnc(SCC(=O)c3ccc(C)cc3)o2)cc1	14µM*	-8%	-23%	?	.	?
COc1cc([N+](=O)[O-])cc(/C=N/NC(=O)CSc2nnc(-c3ccccc3)n2C)c1O	.	7%	25%	?	.	-3%
COc1ccc(CNC(=O)C[C@H]2C[C@H](C(=O)N3CCCCC3)[C@@]3(C)c4[nH]c5cc(-c6ccco6)ccc5c4CCN3C2=O)cc1OC	.	.	?	56µM*	?	.
O=C(c1ccco1)N(Cc1ccccc1)Cc1ccccn1	79µM*	-18%	54%	3%	?	?
Clc1ccccc1CNc1ncnc2c1c(-c1ccccc1)cn2-c1ccccc1	-10%[59 µM]	.	35%	-19%	.	-15%
OC1CCN(Cc2ccc3ccccc3c2)CC1	11µM*	7%	?	3.5µM*	4%	?
O=C(Cc1ccccc1)Nc1ccc(NC(=S)NC(=O)c2ccccc2)cc1	4%	-3%	14%	-3%	.	-7%
CCOc1ccccc1N1C(=O)CC(Sc2n[nH]c(-c3ccccc3)n2)C1=O (stereo not given)	1.6µM*	35µM*	13µM*	1.4µM*	-3%	?
CCOC(=O)N/N=C(C)/C=C/c1ccccc1	19%[59 µM]	17%	29%	-6%	7%	0%
O=S(=O)(Nc1cccc(S(=O)(=O)N2CCOCC2)c1)c1ccc2c(c1)OCCO2	21%	20%	12%	-10%	41%	.
CCCC(=O)NC(c1ccco1)c1cc([N+](=O)[O-])c2cccnc2c1O (stereo not given)	28µM*	14µM*	54%	-20%[11.4 µM]	.	7.9µM*
CCN1CCN(c2ccc(NC(=O)c3ccc4c(c3)[nH]c(=O)n4Cc3ccc(F)cc3)cc2)CC1	50µM*	16%	-6%	?	?	?
COC(=O)c1ccc(-n2c(C)cc(C(=O)COC(=O)CNS(=O)(=O)c3ccc(C)cc3)c2C)cc1	?	8%	-13%	22µM*	-3%	-34%
CCN(CC)c1ccc(NS(=O)(=O)c2cc(-c3onc(C)c3C)ccc2OC)c(C)c1	8.9µM*	.	-10%	?	.	-16%
Cc1ccc(-c2noc(CN(C(=O)c3ccc(C(C)(C)C)cc3)C(C)C)n2)cc1	9%[59 µM]	.	30%	-3%	.	1%
O=C1c2ccccc2OC2(C=Cc3ccccc3O2)N1Cc1ccccc1 (stereo not given)	28%[59 µM]	-6%	52%	17%	.	9%
